Assay results published in PubChem BioAssay AID504697 (The Scripps Research Institute Molecular Screening Center, 2011).
A number with no mark means an inactive call. Active and inactive are the calls of the source.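 Rule for the calls: active = EC50 at or below 10 µM; inactive = EC50 above 10 µM.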

test: fluorescence interference artefacts, compound only, dose response, artefact control for cardiac thin filament activator project, biochemical, no RTF in test wells (AID 504697); details: compound-only fluorescence in RTF assay buffer with Ca2+ (no RTF in test wells), artifact counterscreen;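 note: emission near 535 nm under roughly 485 nm excitation as for IANBD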

Row | SMILES | EC50
1 | CCCN1C=CC(=CC=C(C#N)C#N)C=C1 | 19.9 µM
2 | CC1(C)CCN2CCC(C)(C)c3c(O)ccc1c32 | 5.84 µM (active)
3 | O=[N+]([O-])c1ccc(/C=C/C2=NN(c3ccccc3)C(c3ccco3)C2)cc1 (stereo unspecified) | 1.04 µM (active)
4 | O=C(CNCc1cccs1)Nc1ccc(S(=O)(=O)N2CCCCC2)cc1 | > 71.5 µM
5 | Cc1cc(/C=C2/C(=O)N(C)C(=S)N2C)ccc1N1CCCC1 | 28.8 µM
6 | CN(N=Nc1ccc([N+](=O)[O-])cc1)c1ccccc1 | 8.06 µM (active)
7 | O=C1c2cccc3c(N4CCCCC4)ccc(c23)C(=O)N1c1cccc(O)c1 | 5.54 µM (active)
8 | Cc1sc(NC(=O)CSc2nnc(C(C)C)n2C)c(C#N)c1C | > 71.5 µM
9 | CN(/N=C/c1ccc(-c2ccc([N+](=O)[O-])cc2)o1)c1ccccc1 | > 71.5 µM
10 | O=C(CSC1=NS(=O)(=O)c2ccccc2N1)N1CCCCC1 | > 71.5 µM
11 | C=COc1ccc(N2C(=O)c3ccccc3OC2C)cc1 (stereo unspecified) | > 71.4 µM
12 | O=C(O)c1cc(NCc2ccc(F)cc2)ccc1N1CCOCC1 | > 71.5 µM
13 | Cc1ccccc1-n1nnnc1SCC(C)C | > 71.5 µM
14 | CCSC1=N/C(=C\C=C2/Oc3ccccc3N2CC)C(=O)S1 | 11.9 µM
15 | Cc1cc(C=C2C(=O)c3ccccc3C2=O)c(C)n1-c1ccccc1 | 29.9 µM
16 | CCOC(=O)/C(=C/C=C1\Sc2cc(OCC)c(OCC)cc2N1CC)C(C)=O | 0.48 µM (active)
